A short description of experiment [1]: Nuclear factor erythroid 2-related factor 2/antioxidant responsive element (Nrf2/ARE) small molecule agonists: qHTS cell viability counter screen in human keratinocytes (AID 1919968; active = well fitted curve in the direction sought with a large enough effect in the repeat runs; an effect the other way counts as inactive or inconclusive; also: nearly all actives have a fitted effect of over 55% in size). In a few lines:
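Fluorescence read-out from CellTiter-Fluor after 1 h at 37 C. Wells held HaCaT-derived ARE-luciferase reporter cells (1,500/well) treated 23 h with DMSO-dissolved compounds. Run in the same wells as the luciferase agonist read.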
Background: qHTS replaces the single test concentration by a dilution series.

Experiment [2] is described as follows: Nuclear factor erythroid 2-related factor 2/antioxidant responsive element (Nrf2/ARE) small molecule agonists: luciferase reporter gene qHTS assay in human keratinocytes (AID 1919969). Also: nearly all actives have a fitted effect of over 35% in size. Also: potency is read from the fitted curve at half-maximal effect. For orientation: Reporter assays use an easily measured gene product as a stand-in for the process of interest.
Experiment [3] has as its target Gonadotropin-releasing hormone receptor (Homo sapiens) (UniProt P30968). Briefly: Human gonadotropin-releasing hormone receptor (GnRHR) small molecule agonists, calcium flux assay in GnRHR-HEK293 cells (AID 1920063). Also: nearly all actives have a fitted effect of over 35% in size. A digest of the protocol:
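Calcium-dye fluorescence, Ex/Em=480/540, recorded every 1 sec over 3 min after compound addition to GnRHR-HEK293 cells. Cells had been seeded 18 hours earlier and dye-loaded for 1 hour at 37 C. Fifteen concentrations, triplicates.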
In general terms: Calcium flux is commonly read through the fluorescence of an indicator in the cells.

Experiment [4] addresses KiSS-1 receptor (Homo sapiens) (UniProt Q969F8). Briefly: Human kisspeptin (KISS1R) small molecule agonists, calcium flux assay in KISS1R-HEK293 cells (AID 1920064; active = well fitted curve in the direction sought with a large enough effect in the repeat runs; an effect the other way counts as inactive or inconclusive). A digest of the protocol:
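Calcium flux read-out: kinetic fluorescence at Ex/Em=480/540, 1 s intervals over 3 min, after pin-tool compound addition to dye-loaded KISS1R-HEK293 cells. Fifteen concentrations, triplicates.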

The nature of experiment [5]: G protein-coupled receptor (GPCR) small molecule agonists, calcium flux assay: HEK293 wild type cell line counter screen (AID 1920065). In a few lines:
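Agonist mode; 18 h seeding at 37 C, 1 h dye load at 37 C; compounds pinned from DMSO, ATP as positive control; kinetic fluorescence 480/540 nm, 3 min, 1 s reads; 15 concentrations, triplicate.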

Experiment [6] in a line: p53 small molecule agonists, cell-based qHTS assay with human liver microsomes: qHTS cell viability counter screen (AID 1963579). Also: nearly all actives have a fitted effect of over 45% in size. A digest of the protocol:
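Seed p53RE-bla cells at 4,000 per well; incubate 5 h at 37 C; add compound, human liver microsomes and NADPH; incubate 16 h at 37 C; add CellTiter-Glo; after 30 min at room temperature, read luminescence.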

Experiment [7] in a line: p53 small molecule agonists, cell-based qHTS assay with rat liver microsomes: qHTS cell viability counter screen (AID 1963580). Also: nearly all actives have a fitted effect of over 45% in size. In a few lines:
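Cytotoxicity counter screen: intracellular ATP read by CellTiter-Glo luminescence in the p53 reporter wells. HCT-116 p53RE-bla cells were treated for 16 h at 37 C alongside rat liver microsomes and NADPH, each 0.5 mg/mL final.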

Experiment [8] can be described thus: p53 small molecule agonists, cell-based qHTS assay: qHTS cell viability counter screen (AID 1963581). Also: nearly all actives have a fitted effect of over 45% in size. A digest of the protocol: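 Cytotoxicity read-out: ATP-based luminescence (CellTiter-Glo, 30 min RT) measured in the same wells as the p53 reporter assay, HCT-116 p53RE-bla cells, 16 h compound exposure at 37 C.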
Experiment [9] can be described thus: p53 small molecule agonists, cell-based qHTS assay (AID 1963582; active = well fitted activation curve with a large enough effect in the signal ratio in the repeat runs, not every such curve was filed as active; the % refers to the signal ratio). In a few lines:
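Fluorescence intensity read-out of a beta-lactamase reporter under a p53 response element. Cells were exposed to DMSO-dissolved compounds for 16 h at 37 C, then developed with FRET substrate for 2 h at RT.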

The target of experiment [10] is 5-hydroxytryptamine receptor 2A (Homo sapiens) (UniProt P28223). Briefly: 5-hydroxytryptamine receptor 2A (HTR2A) small molecule antagonists, cell-based qHTS assay (AID 1963586). Also: nearly all actives have a fitted effect of over 45% in size. In a few lines:
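CHO cells stably expressing human HTR2A were plated for 18 h at 37 C, then loaded with calcium dye for 1 h. Compounds were preincubated 5 min at room temperature before DOI (4 nM solution) was added. Kinetic fluorescence was read for 3 min.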

Experiment [11] shares this target. Briefly: 5-hydroxytryptamine receptor 2A (HTR2A) small molecule agonists, cell-based qHTS assay (AID 1963587). Also: nearly all actives have a fitted effect of over 30% in size. In a few lines:
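Kinetic calcium-flux fluorescence (2 min, 1 sec intervals) after compound addition in agonist mode. HTR2A-CHO cells were cultured 18 h, then dye-loaded 1 h at 37 C.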

For experiment [12], the target named is Muscarinic acetylcholine receptor M1 (Homo sapiens) (UniProt P11229). The experiment can be described thus: Cholinergic receptor muscarinic 1 (CHRM1) small molecule antagonists, cell-based qHTS assay (AID 1963588). Also: nearly all actives have a fitted effect of over 40% in size. In a few lines: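 Compounds were tested at 15 concentrations in three independent runs. Dye-loaded CHRM1-CHO cells were exposed 5 min at room temperature before stimulation by acetylcholine added at 50nM. Intracellular calcium was read kinetically on FDSS for 3 min.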
Sequence of Muscarinic acetylcholine receptor M1 (Homo sapiens) (P11229 whole entry, looked up): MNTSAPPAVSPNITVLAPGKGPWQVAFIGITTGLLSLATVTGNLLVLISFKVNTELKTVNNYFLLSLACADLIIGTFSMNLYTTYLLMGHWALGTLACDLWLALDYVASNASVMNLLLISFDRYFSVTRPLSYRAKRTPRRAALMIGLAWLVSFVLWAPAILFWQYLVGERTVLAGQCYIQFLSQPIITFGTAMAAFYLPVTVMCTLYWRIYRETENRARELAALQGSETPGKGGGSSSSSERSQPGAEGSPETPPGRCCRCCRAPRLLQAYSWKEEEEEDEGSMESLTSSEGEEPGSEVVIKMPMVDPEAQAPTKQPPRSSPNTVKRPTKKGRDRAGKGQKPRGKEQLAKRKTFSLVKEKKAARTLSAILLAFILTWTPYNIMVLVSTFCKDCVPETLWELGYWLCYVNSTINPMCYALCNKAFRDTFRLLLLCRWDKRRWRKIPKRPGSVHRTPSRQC

Experiment [13] shares this target. Briefly: Cholinergic receptor muscarinic 1 (CHRM1) small molecule agonists, cell-based qHTS assay (AID 1963589). Also: nearly all actives have a fitted effect of over 35% in size. A digest of the protocol:
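Calcium flux read-out: kinetic fluorescence at 1 sec intervals after pin-tool compound addition to dye-loaded CHRM1-CHO cells (human M1). Agonist mode; 15 concentrations tested in triplicate independent runs.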

Experiment [14] can be described thus: cAMP Responsive Elements (CRE) small molecule agonists, cell-based qHTS assay (AID 1963590). A digest of the protocol: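 Beta-lactamase reporter readout: LiveBLAzer B/G FRET substrate, 2 h at room temperature, added after 3 h compound treatment of CRE-bla HEK 293T cells at 37 C/5% CO2.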
Experiment [15] in a line: cAMP Responsive Elements (CRE) small molecule antagonists, cell-based qHTS assay (AID 1963591; active = well fitted inhibition curve with a large enough effect in the signal ratio in the repeat runs, not every such curve was filed as active; the % refers to the signal ratio). A digest of the protocol:
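HEK293T CRE-bla; 18 h preincubation; compound pin-transfer; NKH477 0.25 uM final, 3 h, 37 C; LiveBLAzer FRET substrate 2 h RT.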

Experiment [16] addresses Beta-2 adrenergic receptor (Homo sapiens) (UniProt P07550). The experiment can be described thus: Adrenergic beta2 receptor (ADRB2) small molecule antagonists, cell-based qHTS assay (AID 1963592). Also: series mostly up to about 92 µM; nearly all actives have a fitted effect of over 50% in size. A digest of the protocol:
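Assay format: CHO-ADRB2 cells, 18-20hr seeding at 37C/5% CO2, then compound plus 1nM isoproterenol agonist mix for 0.5hr RT. Homogeneous time-resolved fluorescence cAMP detection after 1hr, expressed as 665/615 nm ratio.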

Experiment [17] has the same target. Briefly: Adrenergic beta2 receptor (ADRB2) small molecule agonists, cell-based qHTS assay (AID 1963593).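 Also: CHO cells stably overexpressing human ADRB2.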 In a few lines:
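CHO cells stably over-expressing ADRB2 were plated overnight at 37C, then dosed with compounds plus a stimulation mix containing 100uM IBMX and 25uM Ro-20-1724 for 0.5hr at room temperature. cAMP was measured by HTRF competition, 1hr.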

Experiment [18] deals with D(2) dopamine receptor (Homo sapiens) (UniProt P14416). Briefly: Dopamine D2 receptor (DRD2) small molecule agonists, cell-based qHTS assay (AID 1963594). Also: nearly all actives have a fitted effect of over 35% in size. In a few lines: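 cAMP accumulation in DRD2-HEK293 cells measured by HTRF after 1 h detection; compounds added 10 min before NKH477 (200nM […]) forskolin-analogue stimulation, 30 min at room temperature, with Ro20-1724 present at 0.1 mM final.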
Sequence of D(2) dopamine receptor (Homo sapiens) (P14416 whole entry, looked up): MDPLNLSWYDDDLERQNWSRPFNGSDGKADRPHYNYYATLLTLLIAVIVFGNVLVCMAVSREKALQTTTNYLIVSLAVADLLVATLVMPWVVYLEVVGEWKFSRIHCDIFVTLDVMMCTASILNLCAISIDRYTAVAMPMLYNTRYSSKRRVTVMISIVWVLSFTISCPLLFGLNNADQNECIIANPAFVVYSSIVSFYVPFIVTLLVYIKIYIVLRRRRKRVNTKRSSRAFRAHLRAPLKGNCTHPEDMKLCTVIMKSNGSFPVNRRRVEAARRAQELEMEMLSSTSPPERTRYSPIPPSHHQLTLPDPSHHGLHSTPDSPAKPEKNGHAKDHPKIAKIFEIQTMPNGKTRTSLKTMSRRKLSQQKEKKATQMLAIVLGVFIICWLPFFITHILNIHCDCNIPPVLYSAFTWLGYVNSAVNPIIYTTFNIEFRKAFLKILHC

The nature of experiment [19]: p53 small molecule agonists, cell-based qHTS assay with rat liver microsomes (AID 1963578). A digest of the protocol:
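Fluorescence from a beta-lactamase reporter under a p53 response element was measured after cells had been incubated 16 h at 37 C with test compound and rat liver microsomes plus NADPH (0.5 mg/mL final each).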

Experiment [20] addresses D(2) dopamine receptor (Homo sapiens) (UniProt P14416). Briefly: Dopamine D2 receptor (DRD2) small molecule antagonists, cell-based qHTS assay (AID 1963595; active = well fitted inhibition curve with a large enough effect in the signal ratio in the repeat runs, with a control signal flat; the % refers to the signal ratio). A digest of the protocol:
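Readout: HTRF cAMP, cAMP-d2 competing with cellular cAMP for anti-cAMP cryptate, read after 1 h. Cells: DRD2-HEK293. Conditions: 0.1 mM Ro20-1724, 12 nM quinpirole, 200 nM NKH477, 30 min RT.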

A number with no mark means an inactive call. Results filed as inconclusive are left out. Calls of active or inactive are those of the source. Unless noted, calls follow the shape of the full dose curve.

Sequence of KiSS-1 receptor (Homo sapiens) (Q969F8 whole entry, looked up): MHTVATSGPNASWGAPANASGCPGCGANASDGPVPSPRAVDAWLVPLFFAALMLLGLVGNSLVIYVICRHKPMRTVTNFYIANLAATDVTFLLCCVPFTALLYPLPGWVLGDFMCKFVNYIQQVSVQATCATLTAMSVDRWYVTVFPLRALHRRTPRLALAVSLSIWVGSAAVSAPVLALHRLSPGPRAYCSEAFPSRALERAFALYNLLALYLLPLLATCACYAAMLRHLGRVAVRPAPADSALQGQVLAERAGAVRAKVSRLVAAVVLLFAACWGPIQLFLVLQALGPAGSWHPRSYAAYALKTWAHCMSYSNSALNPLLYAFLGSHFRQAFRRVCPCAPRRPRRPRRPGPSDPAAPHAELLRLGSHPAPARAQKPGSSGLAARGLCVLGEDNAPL
Sequence of 5-hydroxytryptamine receptor 2A (Homo sapiens) (P28223 whole entry, looked up): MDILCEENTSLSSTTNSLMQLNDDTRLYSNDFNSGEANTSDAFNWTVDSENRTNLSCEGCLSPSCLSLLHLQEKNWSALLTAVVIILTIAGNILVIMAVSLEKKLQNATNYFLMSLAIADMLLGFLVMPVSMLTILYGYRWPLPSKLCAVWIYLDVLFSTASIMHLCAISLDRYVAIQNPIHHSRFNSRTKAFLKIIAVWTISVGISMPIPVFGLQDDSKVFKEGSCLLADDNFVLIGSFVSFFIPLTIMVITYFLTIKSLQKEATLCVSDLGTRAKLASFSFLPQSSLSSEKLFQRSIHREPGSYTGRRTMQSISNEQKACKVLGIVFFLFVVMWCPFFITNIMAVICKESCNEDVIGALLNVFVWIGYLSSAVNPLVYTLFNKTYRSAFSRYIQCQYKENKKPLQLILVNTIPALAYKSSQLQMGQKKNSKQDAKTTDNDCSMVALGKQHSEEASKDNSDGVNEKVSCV
Sequence of Gonadotropin-releasing hormone receptor (Homo sapiens) (P30968 whole entry, looked up): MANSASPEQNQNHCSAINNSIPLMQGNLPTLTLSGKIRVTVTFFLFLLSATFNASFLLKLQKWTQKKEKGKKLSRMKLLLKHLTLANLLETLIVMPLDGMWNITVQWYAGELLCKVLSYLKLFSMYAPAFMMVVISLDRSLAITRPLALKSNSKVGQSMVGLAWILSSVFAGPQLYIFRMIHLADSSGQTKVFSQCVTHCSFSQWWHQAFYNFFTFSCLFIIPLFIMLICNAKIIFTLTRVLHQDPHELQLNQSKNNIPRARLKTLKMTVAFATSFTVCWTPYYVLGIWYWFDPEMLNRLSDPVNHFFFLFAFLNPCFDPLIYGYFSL
Sequence of Beta-2 adrenergic receptor (Homo sapiens) (P07550 whole entry, looked up): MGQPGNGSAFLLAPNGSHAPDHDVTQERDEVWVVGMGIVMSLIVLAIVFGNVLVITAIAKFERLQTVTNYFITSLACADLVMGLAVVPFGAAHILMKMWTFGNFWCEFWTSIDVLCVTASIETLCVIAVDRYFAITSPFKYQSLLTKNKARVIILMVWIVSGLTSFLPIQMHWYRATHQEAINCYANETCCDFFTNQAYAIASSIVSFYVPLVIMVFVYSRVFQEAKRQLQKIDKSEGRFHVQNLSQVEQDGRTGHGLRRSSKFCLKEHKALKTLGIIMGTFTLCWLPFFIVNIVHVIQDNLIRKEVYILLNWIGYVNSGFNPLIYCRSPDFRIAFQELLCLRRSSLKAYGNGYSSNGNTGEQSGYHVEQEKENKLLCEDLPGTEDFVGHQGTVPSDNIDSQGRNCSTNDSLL

On to `CC(C)CP(=S)(S)CC(C)C`, for which the Potency entry in [1], in [3], in experiment [4], in experiment [5], in experiment [6] and in experiment [7] was “inactive” throughout. In addition, the Potency entry in [8], in experiment [9], in experiment [10], in experiment [11], in [12] and in experiment [13] was “inactive” throughout. In addition, the Potency result in experiment [14], in experiment [15], in [16], in experiment [17] and in experiment [18] was “inactive” each time. Besides, the Potency in experiment [2] was 15.4 µM (active).

Consider `C[C@H](CN1CCOCC1)C(C(=O)N1CCCC1)(c1ccccc1)c1ccccc1`, for which the Potency result in experiment [1], in experiment [2], in [3], in experiment [4], in [5] and in experiment [19] was “inactive” in each case. Besides, the Potency entry in experiment [6], in experiment [10], in experiment [11], in [13], in [15] and in experiment [16] was “inactive” in each case. The Potency entry in experiment [17] and in [18] was “inactive” each time.

For `CN=CNc1ccc(C)cc1C`, the Potency result in [1], in experiment [2], in experiment [3], in [4], in experiment [5] and in experiment [19] was “inactive” throughout. Further, the Potency entry in experiment [7], in experiment [9], in [10], in [11], in experiment [12] and in experiment [13] was “inactive” each time. For the same compound, the Potency entry in experiment [14], in [15], in experiment [16], in experiment [17] and in experiment [18] was “inactive” each time.

In the case of `COP(N)(=S)OC`, the Potency entry in [1], in [2], in experiment [3], in experiment [4], in experiment [5] and in experiment [6] was “inactive” in each case. Moreover, the Potency entry in experiment [7], in [8], in experiment [9], in [10], in experiment [11] and in experiment [12] was “inactive” in each case. For the same compound, the Potency entry in experiment [13], in [14], in [15], in experiment [16] and in experiment [18] was “inactive” throughout.

Turning to `O=C(CCl)NCO`, the Potency result in experiment [1], in experiment [2], in experiment [3], in experiment [4], in experiment [5] and in experiment [19] was “inactive” throughout. For the same compound, the Potency entry in [7], in experiment [8], in experiment [9], in [10], in experiment [11] and in experiment [12] was “inactive” throughout. The Potency result in experiment [13], in [14], in experiment [15], in [16], in experiment [18] and in experiment [20] was “inactive” in each case.

Turning to `CNC(=O)Oc1cc(C)cc(C(C)C)c1`, the Potency result in experiment [1], in experiment [2], in [3], in experiment [4], in [5] and in experiment [6] was “inactive” each time. In addition, the Potency result in experiment [7], in [8], in [9], in [10], in experiment [11] and in experiment [12] was “inactive” in each case. For the same compound, the Potency entry in [13], in [14], in [15], in [16], in experiment [18] and in experiment [20] was “inactive” in each case.

Values taken from PubChem BioAssay (Tox21).
